# This is a sample that favours compounds with a hit; in the whole collection about 12% have one here.
# BAZ2B inh – blocks human BAZ2B | Q9UIF8 | AlphaScreen BAZ2B-H3K14Ac peptide displacement | Potency, µM (top dose mostly 114 µM), inactives show at the top dose activity change, negative = inhibition, actives largely listed as inhibitors | 360,000 tested, 4.4% active | AID 504333; further: on the % scale 0 is the no-effect control and ±100 the full control effect; nearly all actives have a fitted effect of over 60% in size
#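 Multi-concentration screen (max 110 uM) measuring displacement of acetylated histone H3 peptide from BAZ2B by AlphaScreen, using 50 nM protein, 50 nM peptide and 10 ug/mL streptavidin donor plus Ni-chelate acceptor beads.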
# JMJD2A Tudor inh – blocks the human JMJD2A Tudor domain. AlphaScreen JMJD2A-Tudor / H3K4me3 peptide binding. 390,000 tested, 4.4% active. Potency, µM (series often up to 114 µM), inactives show at the highest dose activity change, negative = inhibition, hits mostly inhibitors; further: on the % scale 0 is the no-effect control and ±100 the full control effect; nearly all actives have a fitted effect of over 50% in size
# Sfp inh – blocks B. subtilis Sfp PPTase activity; Q9F4F7; Biochemical Sfp PPTase activity, qHTS; Potency, µM, for inactives: largest response in the series, negative = inhibition, most hits filed as inhibitors; 310,000 tested, 3.5% active;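 further: the enzyme is Sfp with the accession as filed and its product quenches rhodamine fluorescence; 0% = enzyme reaction without inhibitor and -100% = no enzyme wells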
#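 After 15 min at room temperature with compound, 15 nM Sfp received 5 uM rhodamine-CoA plus 12.5 uM BHQ-2-ybbR (50 mM Hepes pH 7.6, 10 mM MgCl2). Rate came from the fluorescence difference over 30 min, ex 525/em 598 nm.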
# HP1b chromo inh – inhibitors of HP1-beta chromodomain binding to methylated histone tails; P83916; AlphaScreen HP1-beta / biotin-H3K9me3 peptide binding; Potency, µM (titrated, usually from 114 µM), for the others: at the top dose activity change, negative = inhibition, usual class: inhibitors; 390,000 tested, 0.56% active; further: nearly all actives have a fitted effect of over 70% in size
# Target sequence (P83916 whole entry, looked up): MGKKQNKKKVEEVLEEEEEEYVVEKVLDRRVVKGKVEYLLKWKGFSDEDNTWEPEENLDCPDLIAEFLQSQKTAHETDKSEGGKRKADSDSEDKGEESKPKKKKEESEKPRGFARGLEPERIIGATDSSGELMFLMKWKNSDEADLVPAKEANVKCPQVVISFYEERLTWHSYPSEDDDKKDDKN
#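 Compound inhibition of the preformed complex between 50 nM HP1-beta and 50 nM biotinylated H3K9me3 peptide was read by AlphaScreen. Buffer was PBS pH 7.4 with 0.01% Tween-20. Incubations ran 30 min at room temperature, with 10 ug/mL donor/acceptor beads.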
# G9a inh – inhibitors of human histone lysine methyltransferase G9a. G9a H3K9 monomethylation, AlphaScreen, 2 h. Potency, µM (highest dose often 102 µM), for inactives: at the highest dose activity, negative = inhibition, most hits filed as inhibitors. AID 504332. Q96KQ7. 350,000 tested, 8.8% active; further: on the % scale 0 is the no-effect control and ±100 the full control effect; nearly all actives have a fitted effect of over 75% in size
# Target sequence (Q96KQ7 913-1193 limits assumed): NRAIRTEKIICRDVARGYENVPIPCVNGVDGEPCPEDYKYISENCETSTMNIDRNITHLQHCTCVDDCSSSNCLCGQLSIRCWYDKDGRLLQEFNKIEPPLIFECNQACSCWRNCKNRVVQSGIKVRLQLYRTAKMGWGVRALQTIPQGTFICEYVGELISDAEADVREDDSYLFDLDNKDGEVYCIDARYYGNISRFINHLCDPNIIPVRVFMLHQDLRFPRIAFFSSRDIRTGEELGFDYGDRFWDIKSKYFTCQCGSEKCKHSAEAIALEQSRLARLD
#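 Compounds were preincubated with 20 nM G9a for 15 min, after which biotinylated H3K9 peptide (500 nM) and SAM (20 uM) started a 2 h room-temperature reaction. Monomethylated product was quantified by antibody-based AlphaScreen chemiluminescence.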
# * marks the source's active call; other numbers are inactive results; u = inconclusive; x = no result shown; ! = a repeat was not active; [ ] = remark or other dose. The call rests on the fitted dose curve; in most records, active means well fitted curve in the direction sought with a large enough effect; inconclusive means small, poorly fitted or top-dose-only effect, or another doubt; inactive means no such curve, though single readings can be large; an effect the other way counts as inactive or inconclusive. Potency means the concentration at half of the fitted maximal effect.
SMILES,BAZ2B inh,JMJD2A Tudor inh,Sfp inh,HP1b chromo inh,G9a inh
Cc1ccc(S(=O)(=O)N=Nc2c(O)[nH]c3ccccc23)cc1C,-35%,35µM*,-1%,47%,4.5µM*
CCCCN1C(=O)c2ccc(C(=O)NCc3ccco3)cc2C1=O,-26%,-16%,-4%,42%,u
CCCCC[C@H](O)/C=C/[C@@H]1[C@H](C/C=C\CCCC(=O)O)[C@@H](O)C[C@H]1O,x,x,14%,x,25%[59 µM]
CCOC(=O)c1c(C)[nH]c(C(=O)NCc2ccco2)c1C,-30%,x,16%,x,u
CCCSc1cc(N2CCN(C)CC2)nc(-c2ccc(OC)cc2)n1,50µM*,u,-11%,-25%,50µM*
CC1CCCC(C)N1/N=C/c1ccccc1F (stereo unspecified),50µM*,3.2µM*,50µM*,u,3.2µM*
N#CC(C#N)=C1C=C2C=C(N3CCCCC3)CCC2CC1 (stereo unspecified),45µM*,u,-10%,u,u
O=C(Nc1ccc(C(=O)O)cc1)/C(=C\c1ccco1)NC(=O)c1ccccc1Cl,u,-7%,11%,u,-17%
COC(=O)c1ccc(CNC(=O)CSc2nc3ccccc3[nH]2)cc1,-2%,2%,18%,20%,40µM*
Cn1c(=O)c2c(-c3ccccc3)n(-c3cccc(C#N)c3)cc2n(C)c1=O,-8%,-28%,x,13%,u
Cc1ccc(/C=N/n2c(-c3ccc(Cl)cc3)n[nH]c2=S)s1,1%,u,-3%,22%,u
CCCCCCCCCCCC(=O)N(CCO)CCO,x,x,-4%,x,-4%[12.7 µM]
O=C(NCCC[N+]1=CC=N[C@H]1c1ccccc1)N1CCCc2nc(-c3ccc(Br)cc3)ccc21,x,x,10%,x,x
CCN(CCCNC(=O)c1c(C)cc(=O)oc1C)c1ccccc1,-13%,-32%,-8%,3%,u
CNC(=O)COc1coc(CN2CCN(c3ccccc3F)CC2)cc1=O,-7%,-16%,9%,61%,11%
CN(CCO)c1nc(N)c2c(N)nc3c(c2c1C#N)CC(=O)N3C1CCCC1,u,x,50µM*,x,u
Cc1ccc(-c2n[nH]c(=S)n2/N=C/c2cccs2)cc1,-3%,28µM*,-27%,1%,1µM*
CCOC(=O)c1c(C)[nH]c(C(=O)OCCOc2ccccc2C)c1C,-8%,-15%,14%,20%,-2%[59 µM]
Cc1nn(-c2ccccc2)c2c1C(c1cccnc1)N1C=C(S(=O)(=O)N3CCCCC3)C=CC1=N2 (stereo unspecified),-36%,u,-1%,-30%,79µM*
CCOc1cc(N2CCOCC2)c(OCC)cc1NC(=O)COC(=O)c1cc2ccccc2cc1O,-2%,-18%,-28%,20%,-14%[59 µM]
Cc1ccc2c(c1)c1c3n2CCCN(Cc2ccccc2)C3CCC1 (stereo unspecified),10µM*,u,-4%,u,13µM*
COC(=O)[C@@H]1[C@H]2C[C@H]3c4[nH]c5ccccc5c4CCN3C[C@@H]2CC[C@@H]1O,4%,u,7%,32%,21µM*!
COc1ccc(-c2csc(Nc3ccc(S(=O)(=O)Nc4cc(C)on4)cc3)n2)cc1C,50µM*,u,-27%,-15%,40µM*
O=C(O)CSC1=NC(=Nc2ccc(Cl)cc2)C2(CCCCC2)N1c1cccc(C(=O)O)c1,u,22µM*,-13%,u,4.5µM*
Nc1sc2c(c1C(=O)NC1CCS(=O)(=O)C1)CCC2 (stereo unspecified),-36%,7%[11.4 µM],18µM*,7%,7.1µM*
SMILES,BAZ2B inh,JMJD2A Tudor inh,Sfp inh,HP1b chromo inh,G9a inh
COc1ccc(C(N)CCc2ccc(C)o2)cc1 (stereo unspecified),u,u,-12%,-12%,79µM*
O=[N+]([O-])c1ccc(CN2CCSCC2)cc1,71µM*,1.6µM*,-27%,25µM*,25µM*
Cc1c(Cl)cccc1-n1nc(C)c2c(C(=O)NCc3ccccc3)cc(C3CC3)nc21,8%[57.1 µM],-10%,x,23%,u
S=c1[nH]nc(-c2ccccc2)n1/N=C/c1cccs1,-38%,18µM*,-28%,-10%,0.56µM*
Cc1nc2scc(C)n2c(=O)c1S(=O)(=O)Nc1ccc(N2CCN(C(=O)C(C)C)CC2)cc1,-11%[57.1 µM],40µM*!,-11%,50%,-15%
CCc1ccccc1NS(=O)(=O)c1ccc2[nH]cc(C(=O)N(CC)Cc3ccccc3)c(=O)c2c1,-16%,-21%,x,20%,u
Cc1ccc2nc3c(cc(C(=O)NCc4cccnc4)c(=N)n3C(C)C)c(=O)n2c1,1%,x,14%,x,40µM*
O=C(Cn1ncc2c(=O)oc3ccccc3c21)NCc1ccc(Cl)cc1,-3%,-15%,x,21%,-38%[59 µM]
CC1CCCCN1S(=O)(=O)c1cccc2cccnc12 (stereo unspecified),-6%,-15%,6%,21%,32µM*
COc1ccccc1C(=O)Nc1ccnn1C1CCN(C/C=C/c2ccc(F)cc2)CC1,-33%,-17%,6%,36%,12%
O=C(CSc1nc2ccccc2[nH]1)N1CCN(S(=O)(=O)c2ccc(Cl)cc2)CC1,1%,-10%,-23%,42%,35µM*
c1ccc(-c2cnc(-c3ccccc3)nn2)cc1,x,-17%,x,20%,x
COc1ccc(N2Cc3cccc(C(=O)Nc4cc(C)cc(C)c4)c3C2=O)cc1,u,u,x,-1%,-30%[59 µM]
O=C(NCCCN1CCOCC1)c1cc(Cl)ccc1OCc1ccccc1,-25%,-2%,10%,21%,34%
COc1ccc(C(=O)N2CC(=O)Nc3ccc(C)cc3C2c2ccccc2)cc1OC (stereo unspecified),3%,-4%,x,30%,4%[59 µM]
Cc1c(NC(=O)/C(C#N)=C/c2ccc(-c3cc(Cl)ccc3Cl)o2)c(=O)n(-c2ccccc2)n1C,u,u,-8%,22%,u
COc1cccc(/C=C/C(=C2/C(=O)N(c3ccccc3)N=C2C)c2ccccc2)c1OC,4.5µM*,u,3%,-35%,1.4µM*
CC(C)CCNC(=O)c1cnn2c(C(F)(F)F)cc(-c3ccco3)nc12,u,-22%,50µM*,54%,u
CN(C)c1ccc(C(=O)Nc2c(C(=O)NC(C)(C)C)oc3ccccc23)cc1,-12%[57.1 µM],-28%,x,1%,-48%[59 µM]
COc1ccc(Cn2c(=O)n(-c3ccc(OC)cc3)c(=O)c3c2c2cc(OC)ccc2n3C)cc1,1%,-6%,x,35%,0%[59 µM]
Cc1ccc(C(=O)n2c(=S)nc3ccccn32)cc1,9%,x,u,x,25µM*
Cc1nnc(SCC(=O)NNC(=O)c2ccccc2)n1-c1ccccc1,8%,50µM*,-25%,28%,-44%[59 µM]
O=C(NC1CC1)C1CCN(S(=O)(=O)c2ccc(Cl)cc2)CC1,5%,-5%,9%,35%,-4%
S=C(NCc1ccccn1)NN=Cc1ccccn1,x,32µM*,x,-4%,x
Cc1ccc(C(=O)COC(=O)COc2ccccc2[N+](=O)[O-])s1,-7%,-6%,x,33%,5%[12.7 µM]
